Results as given in PubChem BioAssay (NCI).
This is part of a sample that, as a whole, favours compounds with a hit. Of some 83,000 tested, about 20% had one in any assay.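 Interpretation: 100, growth as untreated; towards 0, rising growth inhibition; 0, no net growth; 0 to -100, cell death. Compounds scoring below 10 were considered active.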 A number with no mark means an inactive call. Activity calls are given as the source filed them.

System: HL-60(TB) leukemia
Experiment: NCI-60 one-dose screen, 48 h (100 = growth as untreated, 0 = no growth, -100 = all killed)
Settings: 10 µM unless noted

Row | SMILES | growth
1 | Cn1c(Nc2ccc(C(F)(F)F)cc2)nc2cc(Oc3ccnc(-c4ncc(C(F)(F)F)[nH]4)c3)ccc21 | 30.3%
2 | CN1CSC(=S)N(Cc2ccccc2)C1 | 79.8%
3 | CNC(=O)c1cc(Oc2cccc3nc(NC(=O)Nc4cc(C(F)(F)F)ccc4Cl)ccc23)ccn1 | 103%
4 | COc1ccccc1NC(=O)OCC12COCN1COC2 | 102%
5 | Cc1ccc2cc3c(N)c4c(C)ccc(C)c4nc3nc2c1 | 12.6%
6 | N#Cc1c(-c2cccc(F)c2)cc(-c2ccc(Br)s2)[nH]c1=O | 67%
7 | Cc1cc(Cc2cc(C)c(O)c(C)c2)cc(C)c1O | 15.6%
8 | COc1cc(CCC[P+](c2ccccc2)(c2ccccc2)c2ccccc2)cc2c1OCO2 | 10.3%
9 | Cc1ccc(C(=O)c2ccc(CC(=O)N/N=C/c3ccc(O)cc3O)n2C)cc1 | 4.48% (active)
10 | CCN1C(=O)N(c2ccccc2)C2Nn3c(s/c(=C4\C(=O)N(C(C)C)c5ccccc54)c3=O)=NC21 (stereo not given) | 97.8%
11 | O=S(=O)(NCCNc1nccc(-c2c(-c3cccc(F)c3)nc3sccn23)n1)c1ccccc1 | 63.1%
12 | CC/C(=C(/c1ccc(OCCN(C)C)cc1)c1ccc(OC(=O)CCC(=O)c2c(C)[nH]c(/C=C3\N=C(c4ccc[nH]4)C=C3OC)c2C)cc1)c1ccccc1 | 24.2%
13 | O=C(NCCNc1nccc(-c2c(-c3cccc(O)c3)nc3sccn23)n1)c1ccccc1O | 59.8%
14 | Nc1nc(N)c2c(n1)NC(c1ccc(Cl)cc1)C1CCc3ccccc3C1=N2 (stereo not given) | 13.5%
15 | N#CC1C(=O)SC2c3ccccc3C(=O)c3ccccc3C12 (stereo not given) | 98.4%
16 | CN(C1c2ccccc2Oc2ccccc21)S(=O)(=O)c1cc(Cl)ccc1Cl | 15.7%
17 | O=C(/C=C/c1ccccc1Cl)c1ccc(O)cc1 | 60.2%
18 | Brc1ccc(SSc2ccc(Br)cc2)cc1 | 70.9%
19 | COc1ccc(-c2cncnc2N)cc1OC | 95.8%
20 | COc1cc(/C=C/C(=O)/C=C/c2cc(OC)c3c(c2OC)OCO3)c(OC)c2c1OCO2 | 27.2%
21 | O=C(Oc1ccc(Cl)cc1[N+](=O)[O-])Oc1ccc(Cl)cc1[N+](=O)[O-] | 95.7%
22 | CCOc1cc2ncc(C#N)c(Nc3ccc(OCc4cccc(F)c4)c(Cl)c3)c2cc1NC(=O)CCCCC1CCSS1 (stereo not given) | 108%

Row | SMILES | growth
23 | C/C(=C(/c1ccc(Cl)cc1)c1ccc(OCCN2CCCCCC2)cc1)c1ccccc1 | 63.6%
24 | COc1ccc2c(c1)[nH]c(=O)c1c3cc(OC)ccc3cn21 | -8.1% (active)
25 | CCOc1cc(NC(=O)c2ccccc2)c(OCC)cc1N | 109%
26 | COc1cc(C2CC(=O)Nc3c2c(C)nn3-c2nc3ccccc3[nH]2)cc2c1OCC(=O)N2 (stereo not given) | 77.4%
27 | CCOC(=O)n1cc(-c2nonc2-c2cn(C)c3ccc(OC)cc23)c2cc(F)ccc21 | 99.7%
28 | COc1cc2cc(NCc3ccncc3)nc(C)c2cc1OC | 103%
29 | C=CC(=O)Nc1cccc(Nc2nc(Nc3ccc(N4CCN(C(C)=O)CC4)cc3OC)ncc2C(F)(F)F)c1 | -25.2% (active)
30 | COc1ccc2nccc(Cl)c2c1 | 103%
31 | COC(/C=C/c1ccc([N+](=O)[O-])cc1)OC | 42%
32 | O=C1C(Cl)C(c2ccccc2Cl)N1n1cnnc1 (stereo not given) | 109%
33 | Cc1c(N2CN3C[C@H](C)N4CN(c5c(C)n(C)n(-c6ccccc6)c5=O)CN5C[C@@H](C)N(C2)C3C54)c(=O)n(-c2ccccc2)n1C (stereo not given in full) | -14.5% (active)
34 | COc1ccc(C[n+]2c3ccccc3n3c4ccc(N)cc4ccc32)c(OC)c1OC | -6.46% (active)
35 | N=c1c2c(=N)n3c(nc2nc2n1-c1ccccc1Sc1ccccc1-2)sc1cc(Cl)ccc13 | 50.3%
36 | NC(=S)N/N=C(/c1cccs1)C1CC1 | 79.9%
37 | N#Cc1ccccc1C#Cc1ccccc1C#Cc1ccc(OCCCCCCOc2ccc(C#Cc3ccccc3C#Cc3ccccc3C#N)cc2)cc1 | 99.7%
38 | O=[N+]([O-])c1cccc([I+]c2ccccc2)c1 | 37.9%
39 | COc1ccc(C(=O)/C=C/c2cn(Cc3ccc(Cl)cc3)c3ccccc23)cc1 | 47.2%
40 | CC(=O)[C@H]1CC[C@]2(C)[C@@H]1CC[C@@H]1[C@@]3(C)C/C(=C/c4cccnc4)C(=O)C(C)(C)[C@@H]3CC[C@]12C | 8.47% (active)
41 | CCCCCCCCCCCCCCNCc1ccccc1 | 51.9%
42 | CS(=O)(=O)c1ccc(C(=O)Nc2ccc(Cl)c(-c3ccccn3)c2)c(Cl)c1 | 14.2%
43 | c1cc2c(ccc3[nH]c(-c4ccc5[nH]ncc5c4)c4c(c32)CCCC4)n1 | 9.65% (active)
44 | N=C(N)c1ccc(-c2ccc(-c3ccccc3)s2)cc1 | -34.2% (active)

Row | SMILES | growth
45 | O=C(NC(=S)Nc1ccccn1)c1ccccc1 | 95.8%
46 | CCN(CC)CCCNc1cc(OC)c(OC)c2cccnc12 | 29.2%
47 | Cc1ccc[n+](CCC(N)=O)c1 | 86.6%
48 | O=C(/C=C/c1ccco1)Nc1ncc(Cc2cc(Cl)ccc2Cl)s1 | -50% (active)
49 | CCn1c(SCC(=O)Nc2cc(C(F)(F)F)ccc2Cl)nc2ccccc2c1=O | 19.3%
50 | Cc1ccc(NCN2C(=O)c3ccccc3C2=O)c(C)n1 | 97.8%
51 | Oc1cccc(CCc2ccc(Oc3cc(CCc4cccc(O)c4)cc(O)c3O)cc2)c1 | 15.3%
52 | CCCCCCOc1ccc(/C=N/Nc2cc(C)nc3ccc(Cl)cc23)cc1 | 8.19% (active)
53 | O=C(Nc1ccc(Nc2ccncc2)cc1)c1ccc(Nc2ccnc3ccc([N+](=O)[O-])cc23)cc1 | 79.9%
54 | Cc1c(O)cccc1O | 110%
55 | O=C(c1ccccc1)c1ccccc1-c1ccccc1 | -4.58% (active)
56 | COc1ccc(/C=C2/CN(C(=O)c3ccc(C)cc3)C/C(=C\c3ccc(OC)cc3)C2=O)cc1 | 80%
57 | COc1ccc(C2=C/C(=C\c3ccc(Cl)cc3)C(=O)N2/N=C/c2ccc(Cl)cc2)cc1 | 102%
58 | CN(C)c1ccc(/C=N\Nc2cc(=O)[nH]c3ccc(Cl)cc23)cc1 | 98.2%
59 | COC(=O)c1c(C)[nH]c(/C=C2\N=C(c3ccc[nH]3)C=C2OC)c1C | 4.25% (active)
60 | O=c1n(C2OC(CO)C(O)C2O)ccc2nccn12 (stereo not given) | 101%
61 | CCN(CC)CC(O)COc1c(Br)c(Br)c(Br)c2c1OC(C)(C)C2 (stereo not given) | 14%
62 | O=C(/C=C/c1nnc2n(Cc3ccccc3)c(=O)c3c4c(sc3n12)CCCC4)c1ccccc1 | 43.5%
63 | CCN(CC)c1ccc(-c2cc(-c3cc(OC)c(OC)c(OC)c3)nc(N3CCC(O)CC3)c2C#N)cc1 | -14.1% (active)
64 | CC(=O)c1c(/C=C/c2ccc(C)cc2)c2ccccc2[nH]c1=O | 99.3%
65 | Cc1ccc(/C=C(\C#N)c2cc3ccccc3[nH]2)cc1 | 22.8%
66 | COc1c(B(O)O)cccc1-c1cc(C)c2c(ccc3[nH]ncc32)n1 | 23.8%

Row | SMILES | growth
67 | Cc1ccc(C(C)C)c(OCc2ccc(C(=O)N/N=C/c3cccc(O)c3O)cc2)c1 | -4.57% (active)
68 | Cc1ncc(C(=O)Nc2ccc(CN3CCN(C)CC3)c(C(F)(F)F)c2)cc1C#Cc1cnc(N)c2cnccc12 | 16.1%
69 | COc1nc2ccccc2cc1-c1nc2c(cnn2-c2ccccc2)c(=O)[nH]1 | 11.2%
70 | Cc1cc(=O)[nH]c(/C(=N/Nc2ccccc2)C(=O)c2ccc(Cl)cc2)n1 | 50.7%
71 | O=C1c2ccccc2-c2ccccc2C1(Cl)Cl | -39.6% (active)
72 | O=C(CSc1nnc(-c2ccccc2)o1)Nc1ccc(C(=O)/C=C/c2ccccc2)cc1 | 71%
73 | CN(CC(=O)N(Cc1ccc(C2CCCCC2)cc1)c1ccc(C(=O)O)cc1)S(=O)(=O)c1c(F)c(F)c(F)c(F)c1F | -28.6% (active)
74 | COc1ccc(-c2cnoc2-c2cc(OC)c3c(c2)OCCO3)cc1 | -27.4% (active)
75 | O=S(=O)(CCN1CCOCC1)Nc1cncc(-c2ccc3ncnc(Nc4ccc(F)c(Cl)c4)c3c2)c1 | 110%
76 | COc1ccc(-c2cc(Cc3cccs3)c(=O)n(Cn3ccc4ccccc43)n2)cc1 | 98.4%
77 | O=C(CN1C(=O)S/C(=C\C(Cl)=C\c2ccccc2)C1=O)NC1CCS(=O)(=O)C1 (stereo not given) | 18.6%
78 | CCOC(=O)c1c(-c2ccc(OC)cc2)c(C#N)c2c(C#N)c(N)nn2c1N | -40.4% (active)
79 | CC(=O)O[C@H]1CC2CCC3C(CC[C@@]4(C)C3C[C@H]([N+]3(C)CCCCC3)[C@@H]4OC(C)=O)[C@@]2(C)C[C@@H]1N1CCCCC1 (stereo not given in full) | 107%
80 | C[C@H]1Oc2cc(cnc2N)-c2c(nn(C)c2C#N)CN(C)C(=O)c2ccc(F)cc21 | 77%
81 | C=C(C)[C@@H]1CC[C@]2(C)[C@H](CC=C3[C@@H]4C[C@](C)(C(=O)N5CCN(C)CC5)CC[C@]4(C)CC[C@]32C)[C@@]1(C)CCC#N | 22.6%
82 | Cc1cnc(NC(=O)C(Cc2ccccc2)NC(=O)c2ccccc2)s1 (stereo not given) | 38.7%
83 | COc1cc(/C=C/C(=O)c2ccc(NC(=O)CSc3nnc(-c4cc(OC)c(OC)c(OC)c4)n3-c3ccccc3)cc2)cc(OC)c1OC | 6.87% (active)
84 | CC(=O)Oc1cc2cnc3c4cc(OC(C)=O)c(OC(C)=O)cc4ccc3c2cc1OC(C)=O | -2.79% (active)
85 | C=C(C)[C@@H]1CC[C@]2(C(=O)N3CCOCC3)CC[C@]3(C)[C@H](CC[C@@H]4[C@@]5(C)C/C(=C/c6ccncc6)C(=O)C(C)(C)[C@@H]5CC[C@]43C)[C@@H]12 | 26.2%
